In the library only some 19% were active in any assay of this set; here they are far more common.
HT1080 IDH1KD tx = qHTS for induction of synthetic lethality in tumor cells producing 2HG: qHTS for the HT-1080-IDH1KD cell line | AID 686971, 2013 | Potency, µM (series often up to 46.1 µM), for inactives: at the highest dose activity, negative = toxicity, actives largely listed as cytotoxic | HT-1080 IDH1 knockdown viability, ATP luminescence, 48 h | 360,000 compounds, 2% hits;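 note: potency is the fitted concentration of half-maximal effect; 0% = DMSO wells and -100% = cell-free medium wells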
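After a 2 h attachment period, IDH1KD HT-1080 cells took pin-transferred compound for 48 h at 37 °C; ATP-based luminescence after 10 min room-temperature reagent incubation reported viability.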
DT40 TDP1 no CPT = qHTS for Inhibitors of human tyrosyl-DNA phosphodiesterase 1 (TDP1): qHTS in cells in absence of CPT | Potency, µM (titrated, usually from 46.2 µM), without a hit: at the top dose activity change, negative = growth inhibition, hits mostly inhibitors | 420,000 compounds, 15% hits | DT40 Tdp1-/- hTDP1 cells, no CPT, ATP luminescence, 48 h; note: potency is the fitted concentration of half-maximal effect; nearly all actives have a fitted effect of over 55% in size
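Chicken DT40 Tdp1-/- cells complemented with human TDP1, screened without camptothecin (DMSO vehicle only), 400 cells/well. Compounds pin-transferred, cells incubated at 37 °C for at least 48 hr. Growth read as ATP-dependent luminescence (CellTiter-Glo, 30 min at RT).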
DT40 TDP1 CPT = qHTS for Inhibitors of human tyrosyl-DNA phosphodiesterase 1 (TDP1): qHTS in cells in presence of CPT | Potency, µM (series often up to 46.2 µM), without a hit: at the highest dose activity change, negative = growth inhibition, hits mostly inhibitors | AID 686979, 2013 | 420,000 compounds, 12% hits | chicken DT40 Tdp1-/-;hTDP1 cells + 20 nM CPT, ATP luminescence, 48 h; note: potency is the fitted concentration of half-maximal effect; nearly all actives have a fitted effect of over 55% in size
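Chicken DT40 Tdp1-/- cells complemented with human TDP1, 400 cells/well, exposed to compounds plus 20 nM camptothecin for at least 48 h at 37 C; viability read as ATP content by CellTiter-Glo luminescence.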
IL-1B inflam inh = qHTS for Inhibitors of Inflammasome Signaling: IL-1-beta AlphaLISA Primary Screen | activity change, % at 57.5 µM | AID 743279, 2014 | 360,000 compounds, 4.7% hits | THP-1 LPS/ATP IL-1B secretion, AlphaLISA, 16 h; hits give low values; in the data active = activity change below about -50%; inconclusive = mostly about -30% to -49%
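THP-1 cells pretreated 1 hr with compounds (up to 57.5 uM final), then stimulated with LPS (250 ng/mL final) plus ATP (1.25 mM final); secreted IL-1B measured by AlphaLISA after 16 hr, decreased signal indicating inhibition.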
HT1080NT lethal = qHTS for induction of synthetic lethality in tumor cells producing 2HG: qHTS for the HT-1080-NT fibrosarcoma cell line; HT-1080-NT fibrosarcoma viability, CellTiter-Glo ATP luminescence, 48 h; Potency, µM (highest dose often 46.1 µM), for inactives: at the top dose activity, negative = less viability, usual class: cytotoxic; 360,000 compounds, 1.6% hits;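 note: NT is the 2HG producing partner of a matched IDH1 knockdown line; potency is the fitted concentration of half-maximal effect; 0% = DMSO-treated cells and -100% = media-only wells without cells; nearly all actives have a fitted effect of over 55% in size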
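Viability by CellTiter-Glo luminescence after 48 h compound exposure at 37C of HT-1080-NT cells (750/well, RPMI, 5% FBS). % activity scaled between DMSO wells and medium-only wells, then curve-fitted and categorized by curve class.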
Active calls of the source: *; ? = inconclusive; . = no result shown; [ ] = dose if it differs, or a comment. Unless noted, calls come from the whole dose curve; as a rule, active = well fitted curve in the direction sought with a large enough effect; inconclusive = small, poorly fitted or top-dose-only effect, or another doubt; inactive = no such curve, though single readings can be large; an effect the other way counts as inactive or inconclusive. Unless noted, % is set by controls: 0 for no effect and ±100 for the full control effect.

SMILES	HT1080 IDH1KD tx	DT40 TDP1 no CPT	DT40 TDP1 CPT	IL-1B inflam inh	HT1080NT lethal
CC(C)(C)C(=O)NC(=S)NNC(=O)C(c1ccccc1)c1ccccc1	12µM*	3.7µM*	4.6µM*	153	18µM*
COc1cccc(-c2ccc3c(c2)O[C@@H](CN(C)C(=O)C2CCOCC2)[C@H](C)CN([C@H](C)CO)S3(=O)=O)c1	5%	?	?	-20	13%
COCCNC(=O)/C(C#N)=C/C(C)=C/c1ccccc1	-11%	-21%	-22%	-83*	?
O=C(CN1C(=O)CSc2cc(S(=O)(=O)N3CCCCCC3)ccc21)NCCc1ccccc1	-3%	?	?	-62*	0%
O=C(NCCn1cc(SCc2ccccc2)c2ccccc21)c1cccs1	.	7.3µM*	15µM*	.	.
COc1ccc(-c2ccc(-c3cc(=O)oc4cc(OC)c(OC)c(OC)c34)cc2)cc1OC	-12%	15µM*	18µM*	17	-4%
S=C(c1ccc(-c2ccc(Cl)cc2)o1)N1CCCCC1	-21%	?	?	-52*	?
Cc1ccc(CNC(=O)CSc2c3c(nc4ccc(Cl)cc24)CCCC3)o1	?	?	?	-16	?
CCN(C(=O)c1ccncc1)c1c(N)n(Cc2ccccc2)c(=O)[nH]c1=O	3%	7%	25%	7	0%
CCN1C(=O)/C(=C\c2ccncc2)SC1=S	0%	-29%	-17%	-7	-2%
O=C(NCC(c1ccc(F)cc1)N1CCOCC1)c1ccc(-c2ccccc2)cc1 (centres undefined)	2%	?	16µM*	-11	3%
O=C(CSc1cccc[n+]1[O-])Nc1ccccc1C(F)(F)F	10%	-6%	-6%	6	3%
CCc1cccc(NC(=O)Cn2c(-c3ccc(F)cc3)cc(C(C)=O)c2C)c1	.	16µM*	13µM*	.	.
CCOc1ccc(NC(=S)NNc2ccnc3cc(Cl)ccc23)cc1	?	13µM*	?	-89*	?
Cc1ccsc1C(=O)NCC(c1cccs1)N1CCOCC1 (centres undefined)	?	?	?	36	18µM*
Cc1ccc(C(=O)N2CCN(Cc3cc(=O)n4nc(-c5ccccc5)sc4n3)CC2)cc1	.	-4%	2%	.	.
O=C(Nc1ccc(NC(=O)c2ccccc2Cl)nc1)c1ccco1	-16%	-21%	2%	-2	-3%
Cc1nnc2n1N=CC=C(c1ccccc1)S2	1%	5.2µM*	8.2µM*	-91*	15%
CCC1CCc2sc(C(=O)NCC3CCCO3)cc2C1 (centres undefined)	20%	18µM*	?	-17	-1%
Cc1ccn2c(CN3CCOCC3)c(-c3ccccc3)nc2c1	4%	?	-29%	?	1%
Oc1c(C(c2ccccc2)N2CCC(O)CC2)sc2nc(-c3ccco3)nn12 (centres undefined)	.	-8%	-3%	.	.
C/C(=N/NC(=O)CNC(=O)c1cccs1)c1ccco1	13%	-1%	13%	4	19%
O=S(=O)(Nc1ccccc1C(F)(F)F)c1ccc(-c2ccccn2)s1	11%	-12%	-18%	-10	3%
Cn1nc(C(=O)Nc2nc3ccccc3[nH]2)c2ccccc2c1=O	9%	16µM*	18µM*	-15	12%
C=CCn1c(O)c(N=NC(=O)CNC(=O)Cc2ccccc2)c2ccccc21	-3%	5%	-7%	34	2%
SMILES	HT1080 IDH1KD tx	DT40 TDP1 no CPT	DT40 TDP1 CPT	IL-1B inflam inh	HT1080NT lethal
COc1ccc(-c2nc3c(c(=O)[nH]c(=O)n3Cc3ccccc3)n2C)cc1	-3%	-7%	-4%	-1	-6%
Cc1ccc(NC(=O)CN(C)C(=O)c2cccc(-n3cccc3)c2)cc1	4%	-4%	15%	-8	0%
COCCn1nnnc1CN(Cc1ccco1)Cc1cc2cc3c(cc2[nH]c1=O)OCO3	-24%	-19%	?	-11	-2%
CCCCN1CC(=O)N2[C@H](c3ccc(Cl)cc3)[C@@H]3C(=O)N(CC)C(=O)[C@@H]3[C@]2(C)C1=O	12%	-4%	-5%	9	11%
COc1ccc(Cc2c(C(C)(C)C)nc3ccc(Cl)cn23)c(C)c1	?	?	?	19	?
COCC1CCCN(Cc2ccc3c(c2)CN(C(=O)c2cccnc2OC)CCO3)C1 (centres undefined)	.	-1%	11%[9.04 µM]	.	.
CCCN1C(=O)/C(=C/c2c(NCCCOCC)nc3c(C)cccn3c2=O)SC1=S	6%	?	?	20	7%
CC(=O)Nc1ccc2c(c1)nc1n2CCN(C2CCCCC2)C1	22%	4%	6%	14	17%
Cc1cccc2cc(CN(Cc3ccccc3)C(=O)c3cccc(F)c3)c(Cl)nc12	-2%	?	29µM*	-8	-26%
CCN(CCCNC(=O)c1cc2c(Cl)nc3ccccc3c2s1)Cc1ccccc1	.	23µM*	?	.	.
Cc1ccc2cc3cc(C(=O)N4CCCCC4C)oc3nc2c1 (centres undefined)	-24%	?	?	-77*	-16%
CC(C)(C)c1ccc(OCC(O)CN2CCc3ccccc3C2)cc1 (centres undefined)	?	16µM*	8.2µM*	0	?
Cc1cc(C)c(NC(=O)Cn2c(=O)n(Cc3ccc(C(=O)NCc4ccc5c(c4)OCO5)cc3)c(=O)c3ccccc32)c(C)c1	.	7.3µM*	6.5µM*	.	.
Cc1cc(C)c(S(=O)(=O)ON2C(=O)c3ccccc3C2=O)cc1C	10µM*	3.3µM*	2.6µM*	-61*	?

Source: PubChem
